Test results published in the supplement of paper PMC12636033.
± gives the standard deviation of the averaged measurements. In all, about 33,000 sequences were measured (“E-score (rank enrichment, -0.5 to 0.5)”: median about -0.0043, highest 2% from about 0.24 on). Shown is part of a subset that was picked to be rich in the highest values.

Test system: 2Sp-muMax20 (muMax20 with two 2,6-bis(methyl)pyridine Cys staples)
Experiment: PBM 8-mer E-score (E-score (rank enrichment, -0.5 to 0.5)); higher = stronger preferential binding
Procedure: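 Protein binding microarray (universal PBM chip covering all 10-mers in fixed probe flanks) with chemically synthesized human Max(13-93) bHLH-LZ analogs (not full-length Max) bearing noncanonical residues (hArg, Tha, Aib, Nle at 65) and aromatic Cys staples. Read-out per 8-mer (and its reverse complement): E-score (rank-based enrichment, -0.5 to 0.5) and Z-score of median probe intensity.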

Sequence | PBM 8-mer E-score
ACCCCTAG | 0.0238 ± 0.027
CGTGGGTC | 0.00478 ± 0.056
GCTGAGAC | -0.0936 ± 0.027
ATATAAAT | 0.251 ± 0.037
TACTAGTA | 0.25 ± 0.055
GTATATTA | 0.243 ± 0.0031
GACGGAAA | 0.0756 ± 0.07
TAGGGACA | -0.0107 ± 0.063
ACGTGCCC | 0.1949 ± 0.0017
GATATATC | 0.102 ± 0.037
GACGTGTA | -0.0461 ± 0.043
GCACGCGA | 0.0689 ± 0.0054
CCCTCCCA | 0.353 ± 0.04
GATTAACA | 0.174 ± 0.046
AAGGGGGG | -0.275 ± 0.053
ACGCACGA | 0.0583 ± 0.035
ACGCATGA | 0.136 ± 0.0059
GTATCTCA | 0.17 ± 0.075
GCCTTGAC | -0.0306 ± 0.049
CCCCCACC | -0.321 ± 0.032
TTGCGCAA | 0.344 ± 0.0038
GCGTAGGA | 0.112 ± 0.03
CTGTACAA | 0.0666 ± 0.029
CCTGCGAC | -0.0368 ± 0.021
AATATTAA | 0.33 ± 0.029

Sequence | PBM 8-mer E-score
TGCCCCAA | 0.274 ± 0.016
GTTATATA | 0.264 ± 0.022
CACATCCA | 0.103 ± 0.042
GCGACCCA | -0.125 ± 0.0022
GTCTTTGA | -0.121 ± 0.016
AGATGTGC | 0.0607 ± 0.028
ACACCAGA | -0.0516 ± 0.0077
GAGCAGTA | 0.113 ± 0.0065
GTATCATA | 0.255 ± 0.024
ATGCGCAG | 0.0186 ± 0.025
ACGCCCTA | -0.000715 ± 0.088
ATCTACTC | -0.0118 ± 0.032
ATAATTGA | 0.2552 ± 0.0018
ACCCCAAC | 0.2 ± 0.075
AATTATAG | 0.148 ± 0.082
CCCCGAAG | -0.126 ± 0.04
AGTATATA | 0.273 ± 0.03
GAATAATA | 0.0134 ± 0.025
AGTTTAAA | 0.181 ± 0.021
ACTGTAGG | 0.0115 ± 0.027
CACGCGTA | 0.175 ± 0.043
AGGGCTCG | -0.212 ± 0.027
ATACGTAA | 0.119 ± 0.077
CATTCAAA | 0.256 ± 0.027
CCACACTA | 0.261 ± 0.026

Sequence | PBM 8-mer E-score
ACCAAGGG | -0.132 ± 0.035
AATAATGC | 0.143 ± 0.1
CAAAGAGG | 0.00199 ± 0.021
ATATTCAC | 0.109 ± 0.072
ATAAGGAT | 0.258 ± 0.011
GGGGAAGA | 0.0842 ± 0.0073
ACACCGAA | -0.0827 ± 0.029
TAGCCCAA | 0.0851 ± 0.013
CACATGCG | 0.166 ± 0.097
ACGTGGAT | 0.2668 ± 0.0015
TCACCACA | 0.209 ± 0.055
GTAGTATA | 0.236 ± 0.045
GGTTCAAC | -0.145 ± 0.05
GTATGAGA | 0.124 ± 0.0095
CTCCTACA | 0.0705 ± 0.028
GGCCCATA | -0.0969 ± 0.099
AAATTGAT | 0.113 ± 0.046
GGAACATA | 0.0521 ± 0.044
AAAGGAGA | 0.0434 ± 0.019
AGGGGACT | -0.0296 ± 0.079
CTCGTTAA | 0.0752 ± 0.0062
AAACCCCA | 0.293 ± 0.022
CACGCTCA | 0.0559 ± 0.045
CGGAATAC | -0.144 ± 0.035
CATGTTGC | 0.1 ± 0.094

Sequence | PBM 8-mer E-score
ATTTGAAA | 0.168 ± 0.12
AACTATTA | 0.169 ± 0.027
TAAATAGA | 0.000425 ± 0.01
ACGATACA | 0.0917 ± 0.079
GATGCGTA | 0.12 ± 0.027
CGACCACC | -0.142 ± 0.0047
AGTCTCTA | 0.0513 ± 0.038
CAACCCAA | 0.0124 ± 0.094
AAAATAGC | -0.0165 ± 0.011
AACTATTG | 0.24 ± 0.051
CCCGTGCG | -0.119 ± 0.06
AACTCAAA | 0.172 ± 0.036
GCCGCAGA | -0.0428 ± 0.041
ATTTGTTG | 0.266 ± 0.034
AATGCAAC | 0.136 ± 0.035
TACCTCGA | -0.079 ± 0.12
ATAGCTAC | 0.204 ± 0.0011
AAATAGGC | 0.0753 ± 0.026
ACCCCAGT | 0.303 ± 0.048
GATCTTGA | 0.263 ± 0.086
ACATGTCG | 0.164 ± 0.071
TATAGAGA | -0.0265 ± 0.04
CTTTAATA | 0.207 ± 0.016
GAAGCCGA | -0.13 ± 0.0099
CATGGGGA | 0.124 ± 0.043

Sequence | PBM 8-mer E-score
ATACCGCA | 0.013 ± 0.035
CGGTCGTC | -0.18 ± 0.017
CAAGCGCC | -0.113 ± 0.064
CTTCTACA | -0.0255 ± 0.032
ACGTTAAG | 0.137 ± 0.027
GGCAACAC | 0.0268 ± 0.038
GATGTACA | 0.165 ± 0.009
ACCGCGTG | 0.284 ± 0.038
GGCTGGGA | -0.0185 ± 0.052
AATGTACA | 0.0795 ± 0.02
ACCCACCA | 0.178 ± 0.043
AGACCGTG | -0.2708 ± 0.0017
GTGGGCCA | -0.0973 ± 0.051
AGAGGCAG | -0.125 ± 0.069
GCCCCACA | 0.223 ± 0.042
CACATCTC | -0.00875 ± 0.02
CATGGGTA | 0.072 ± 0.066
AGTATACT | 0.287 ± 0.014
CTGCATAC | 0.0466 ± 0.068
AGTGGGGA | 0.245 ± 0.011
ACGCACAT | 0.24 ± 0.091
AATTATCT | 0.235 ± 0.023
ATGATACC | 0.11 ± 0.016
AATAACTA | 0.155 ± 0.038
CCTCTTAG | -0.00532 ± 0.11

Sequence | PBM 8-mer E-score
ACGATGAT | 0.0729 ± 0.0089
CACAAATC | 0.052 ± 0.071
ACGTGAAA | 0.243 ± 0.025
TATCGATA | 0.28 ± 0.0074
GAGCTTCC | -0.0166 ± 0.072
ACATTATA | 0.282 ± 0.0059
CATTATAG | 0.0091 ± 0.076
AAACGCGT | -0.0801 ± 0.023
ACAGTATC | 0.185 ± 0.073
TCGTCCCA | 0.114 ± 0.012
CCTTGACG | -0.0891 ± 0.0072
AAGCGCTT | 0.29 ± 0.074
ATCAATTG | 0.255 ± 0.068
ACCACGCA | 0.0893 ± 0.0056
TAATCCAA | 0.256 ± 0.031
GACAATAA | 0.188 ± 0.0055
CTGTAATA | 0.134 ± 0.074
AAAGGCCG | 0.281
CGCGTCTC | 0.157 ± 0.072
GAAATCAC | 0.142 ± 0.072
GTACATAA | 0.171 ± 0.011
GTGGGGGA | 0.0699 ± 0.011
ATATATGA | 0.293 ± 0.049
CCATTTAC | 0.106 ± 0.12
ATTCGAGC | -0.0718 ± 0.14

Sequence | PBM 8-mer E-score
AGCGCGTC | -0.117 ± 0.097
CATAAATA | 0.33 ± 0.059
ATGGATGA | 0.053 ± 0.022
AAACATGA | 0.0601 ± 0.067
AGGTGGCA | -0.0941 ± 0.015
AACACGTA | 0.0789 ± 0.055
GTCCACCA | -0.0165 ± 0.0032
AGATGTGA | 0.199 ± 0.019
ACCGCGTA | -0.0143 ± 0.044
AATGCGAC | 0.0252 ± 0.028
AGTAATAA | 0.0744 ± 0.038
ACTGAACT | 0.049 ± 0.03
GGTGTGTA | 0.0384 ± 0.034
CGATGTGA | 0.0746 ± 0.018
AAGCGGCA | -0.0432 ± 0.047
TATCCGCA | 0.0196 ± 0.089
CTGCGTAA | -0.0976 ± 0.042
GTGTTAAC | -0.0129 ± 0.032
CGCGTGTA | 0.238 ± 0.04
AAAACATA | 0.0989 ± 0.11
AACATGTC | 0.143 ± 0.038
CCTGGAGA | -0.136 ± 0.09
CTGATCAA | -0.0225 ± 0.021
